# ABHD5 PLIN5 PPI = inhibitors of human ABHD5-perilipin-5 interaction | Split G. princeps luciferase complementation, luminescence, 4 h | inhibition, % at 4 µM | 0.78% of 360,000 active;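 active = inhibition above the mean inhibition across every tested compound plus 3 SD, cut at about 22% in these data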;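 note: 0% = DMSO only wells and the 100% control is not disclosed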
# LEDGF integ inh = blocks HIV-1 LEDGF/p75-dependent DNA integration; 0.64% of 370,000 active; TR-FRET IN-LEDGF/p75 DNA integration, Eu/Cy5; AID 743269; inhibition, % at 3.7 µM;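 active = inhibition above the screen-wide mean plus 3 SD, cut at about 13% in these data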;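 note: signal is the Cy5 over europium emission ratio at 671 and 618 nm; 0% = plate median of compound wells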
# MBD2 inh = blocks human MBD2 binding to methylated DNA; 0.31% of 370,000 active; TR-FRET, MBD2 binding to methylated oligonucleotide; inhibition, % at 4.4 µM; AID 686964; Q9UBB5; in the data active = inhibition above about 13%
# UHRF1 binding = blocks human UHRF1 binding to methylated DNA. inhibition, % at 4.4 µM. 0.75% of 370,000 active. Q96T88. UHRF1 binding to methylated oligo, TR-FRET. AID 687016;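 note: UHRF1 SRA domain binding a hemimethylated CpG hairpin DNA probe; 0% = median of test compound wells and 100% = reference inhibitor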
# PRMT1 inh = inhibitors of human PRMT1. Q99873. recombinant PRMT1, activity-based probe fluorescence polarization. inhibition, % at 2.79 µM. 1.3% of 370,000 active. AID 652257;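 active = inhibition above about 21% made by adding two undisclosed values, limit read from the data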
# rCAG RNA binder = molecules binding r(CAG) RNA repeats; 1.3% of 370,000 active; r(CAG) RNA repeat, TO-PRO-1 dye displacement fluorescence; inhibition, % at 3 µM; AID 651821;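 active = inhibition above the plate cutoff, the mean of all test compounds on that plate plus 3 SD, cut at about 35% in these data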;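 note: 0% = DMSO alone and 100% = 100 µM mitoxantrone as full dye displacement; higher means more dye released from RNA so lower well fluorescence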
# PRMT1 inh conf = PRMT1 (human) inhibition, FP confirmation | shares compounds with PRMT1 inh | recombinant His-PRMT1, activity-based probe fluorescence polarization | inhibition, % at 2.79 µM | 42% of 3,300 active;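 active = mean inhibition across replicates above the hit cutoff derived for the earlier primary screen, cut at about 22% in these data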
# UHRF1 DNA bind = inhibits human UHRF1 binding to methylated oligonucleotide, MBD2 counter-screen. shares compounds with MBD2 inh. inhibition, % at 4.4 µM. TR-FRET. 25% of 1,000 active;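 note: UHRF1 SRA domain binding a labeled hemimethylated CpG hairpin DNA; 0% = vehicle only and 100% = reference inhibitor with vehicle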
# MBD2 confirm = MBD2-DBD methyl-DNA binding inhibition, TR-FRET confirmation; 26% of 1,000 active; shares compounds with MBD2 inh; inhibition, % at 4.4 µM; TR-FRET MBD2-DBD binding to methylated oligonucleotide; in the data active = inhibition above about 14%
# IN multimer act = activates HIV-1 integrase multimerization in LEDGF counter-screen. shares compounds with LEDGF integ inh. TR-FRET HIV-1 integrase multimerization, biochemical. activation, % at 7.7 µM. 17% of 2,000 active. AID 1053131; in the data active = activation above about 8.9%
# TR-FRET interf = counter-screen for LEDGF/p75 integration inhibitors: TR-FRET optical interference. TR-FRET optical interference counterscreen, HIV-1 IN multimerization. shares compounds with LEDGF integ inh. inhibition, % at 7.7 µM. 2,000 tested, under 10 active;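 active = inhibition above the mean over all tested compounds plus 3 SD, which no compound reached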;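 note: 0% = integrase with antibodies and DMSO and 100% = antibodies without integrase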
# IN-LEDGF confirm = LEDGF/p75-dependent HIV-1 integration inhibition, confirmation | shares compounds with LEDGF integ inh | inhibition, % at 3.7 µM | 36% of 2,000 active | TR-FRET LEDGF/p75-dependent HIV-1 integration, biochemical; in the data active = inhibition above about 14%
# Starred values were filed as active, the others as inactive; . = not tested or not shown. The list is not random: actives were taken first. Their share in the collection is about 4.1%. Cut-off read from the data, not from the text of the source, unless noted: active = inhibition above about 21%; inactive = the rest.
SMILES,ABHD5 PLIN5 PPI,LEDGF integ inh,MBD2 inh,UHRF1 binding,PRMT1 inh,rCAG RNA binder,PRMT1 inh conf,IN multimer act,TR-FRET interf,IN-LEDGF confirm,others
CC1(C)CC(=O)N(CC(=O)N2CCN(Cc3ccc4c(c3)OCO4)CC2)c2ccccc2S1(=O)=O,.,-2,2,1,-1,1,.,.,.,.,
COC(=O)C1=C(O)/C(=C\c2ccc(CNS(=O)(=O)c3ccccc3)o2)N=C1C,6,23*,0,5,39*,31,16,7,-33,18*,
S=C(NC1CC1)SCc1ccco1,-4,35*,24*,54*,48*,28,12,0,0,2,UHRF1 DNA bind=8;MBD2 confirm=2
CCCC[C@H](C(=O)N(C)c1cccc(OC)c1)[C@@H](O)c1ccc(Cl)cc1,.,1,3,-2,5,0,.,.,.,.,
O=C1C=CC(=O)c2c(O)c(N3CCN(CCO)CC3)c(Cl)c(O)c21,-7,26*,0,18,52*,26,85*,91*,-322,78*,
Cc1ccc(S(=O)(=O)NC(Cc2ccccc2)C(=O)NN)cc1 (centres undefined),-6,-3,-1,-2,2,4,.,.,.,.,
COC(=O)CN1CCN(C(=O)c2csc3ccccc23)CC1,.,-5,1,-2,6,6,.,.,.,.,
Oc1ccc(Nc2ccccc2F)c2cccnc12,.,34*,-16,-3,42*,.,1,2,-8,1,
O=c1c2c(-c3ccco3)csc2nc(SCc2cn3cccnc3n2)n1-c1ccccc1,48*,27*,7,32*,37*,27,1,2,-8,22*,
O=C(N/N=C\C=C\c1ccc([N+](=O)[O-])o1)c1cccs1,2,36*,9,43*,31*,30,5,11*,-38,57*,
S=c1[nH]nc(-c2cc(-c3ccco3)[nH]n2)n1-c1ccccc1Cl,2,14*,3,17,41*,25,12,2,-9,15*,
Nc1ccc(O)cc1C(=O)OCC(=O)c1ccc(C2CCCCC2)cc1,-7,15*,5,-2,29*,51*,-1,0,0,0,
Cc1ccc(/C=C/C(=O)Nc2ccc(N(C)C)cc2)o1,1,-2,1,-5,2,3,.,.,.,.,
O=C(O)c1ccc(N2C(=O)CC(N3CCN(c4cccc(C(F)(F)F)c4)CC3)C2=O)cc1 (centres undefined),-4,-3,1,4,17,8,.,.,.,.,
Cc1noc(/C=C/c2ccco2)c1S(=O)(=O)N1CCC(C(=O)NCc2ccco2)CC1,4,33*,-8,1,32*,23,0,3,-9,1,
CC1=NN(c2ccccc2)C(=O)C1C(=S)SC1CC(=O)NC1=O (centres undefined),-27,2,-10,-7,14,3,.,.,.,.,
CN1CCN(C(=S)NC(=O)c2ccc(C(C)(C)C)cc2)CC1,-3,1,3,-3,-1,1,.,.,.,.,
COc1cc(N)c(Cl)cc1C(=O)OCC(=O)NCC1CCCO1 (centres undefined),-11,1,-3,0,-4,0,.,.,.,.,

# Compound activity (PubChem)
